For 1 compound, Potency and outcome results are on record in PubChem BioAssay (NCATS).

Assay [1] can be described thus: qHTS for differential inhibitors of proliferation of Plasmodium falciparum line 3D7 (AID 1876;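 also: parasite growth measured after three days of culture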). (Quantitative high-throughput screening tests each substance at several concentrations.)
Assay [2] is described as follows: qHTS for differential inhibitors of proliferation of Plasmodium falciparum line Dd2 (AID 1882).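 Also: compound exposure of 72 h on infected erythrocytes; nearly all actives have a fitted effect of over 65% in size.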 As to conditions: Potency: Plasmodium falciparum Dd2 proliferation inhibition. Summed up:
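RBC culture, 0.3% parasitemia / 2.5% Hct final; cpd added by pin tool in DMSO; 72 h, 37 C, 5% CO2; lysis buffer + SYBR Green I, o/n RT dark; FI 485/535; norm. to artemisinin 0.29 uM and DMSO.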

The target in assay [3] is ATP-dependent DNA helicase Q1 (Homo sapiens) (UniProt P46063). The experiment in a line: qHTS Validation Assay for Inhibitors of RecQ-Like Dna Helicase 1 (RECQ1) (AID 2353). Also: potency is read from the fitted curve at half-maximal effect. In short, it runs like this:
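RECQ1T1 50 nM; forked duplex (20 bp + 30-nt ss tails) 200 nM, ATP 2 mM final; pH 8.0, 2 mM MgCl2, 2.5 ug/ml poly(dI-dC); 15 min compound preincubation; discontinuous kinetic read over 2 h at RT.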

A short description of assay [4]: Cytometric Cell-Based qHTS for Inhibitors of the mTORC1 Signaling Pathway in MEF (Tsc2-/-, p53-/-) Cells (AID 2660).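 Also: Tsc2 and p53 null MEFs carrying empty vector with compound for 24 h; percent of cells above a phospho-rpS6 to PI ratio cutoff in each well.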 In short, it runs like this:
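Percent of cells positive for normalized phospho-S6 staining is reported, with the cutoff set from rapamycin (7.5 nM) versus DMSO wells. Tsc2-/-, p53-/- MEFs received compound for 24 hrs.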

A short description of assay [5]: High Content Imaging Cell-Based qHTS for Inhibitors of the mTORC1 Signaling Pathway in MEF (Tsc2-/-, p53-/-) Cells (AID 2666).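 Also: percent of cells scored positive for phospho-rpS6 Ser235/236 immunostaining by imaging.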 As to conditions: at 38.3 µM (top of the series). In short, it runs like this:
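Inhibition of rpS6 phosphorylation is measured by immunofluorescence imaging in empty-vector Tsc2-/-, p53-/- mouse embryonic fibroblasts after 24 hrs compound exposure at 37 degree Celsius. Results are reported as % positive cells per well.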

Assay [6] can be described thus: High Content Imaging Cell-Based qHTS for Inhibitors of the mTORC1 Signaling Pathway in MEF Cells (AID 2667).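 Also: Tsc2-/- p53-/- MEFs stably re-expressing wild-type Tsc2 exposed 24 h.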 In short, it runs like this:
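Fixed-cell imaging of phospho-S6 (Ser235/236, Alexa-488) after 24 hrs of compound treatment at 37 degree Celsius. Signal was normalized to Hoechst, and thresholds from the highest and lowest wells split cells into % active versus % non-active.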

Assay [7] is described as follows: Cytometry Cell-Based qHTS for Inhibitors of the mTORC1 Signaling Pathway in MEF cells (AID 2668).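 Also: Tsc2-/- p53-/- mouse embryonic fibroblasts stably re-expressing wild-type Tsc2; percent cells positive for phospho-rpS6 Ser235/236 relative to propidium iodide stain.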 Summed up:
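Phospho-rpS6 (Ser235/236) immunofluorescence over PI signal, scored as % positive cells using thresholds from 7.5 nM rapamycin and DMSO wells, after 24 h compound exposure of WT-Tsc2-rescued Tsc2-/-, p53-/- MEFs. PI cell count recorded for viability.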

The nature of assay [8]: Validation screen for small molecules that induce DNA re-replication in MCF 10A normal breast cells (AID 463097). Also: nearly all actives have a fitted effect of over 60% in size. Summed up:
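Read-out is Hoechst total nuclear intensity by fluorescence scanning imager, flagging increased high-DNA-content nuclei. Compounds were incubated with MCF 10A cells for 48 hr (37 C, 5% CO2) before 40 min staining.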

For assay [9], the target named is DNA polymerase III PolC-type (Bacillus subtilis (strain 168)) (UniProt P13267). In words: qHTS Validation Assay for the Inhibitors of DNA Replication in Gram-Positive Bacteria (AID 485295). Also: potency is read from the fitted curve at half-maximal effect. Summed up:
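Double-stranded DNA product detected by PicoGreen fluorescence after EDTA quench. Compound incubated with B. subtilis holoenzyme (PolC, beta subunit, SSB, primase) before substrate addition; primed replication of M13Gori with dNTPs and NTPs at room temperature; DMSO defines 0% inhibition.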

Assay [10] concerns the target Tumor susceptibility gene 101 protein (Homo sapiens) (UniProt Q99816). The experiment in a line: qHTS Validation Assay for Iinhibitors of HIV-1 Budding by Blocking the Interaction of PTAP/TSG101 (AID 485342; calls by dose curve). Summed up:
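Fluorescence polarization of 50 nM FITC-PTAP peptide bound to 10 uM Tsg101 binding domain was read after 20 min room-temperature incubation with compounds, in 10 mM HEPES pH 7.5, 0.15 M NaCl, 0.01% Tween 20.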

For assay [11], the target named is Beta-2 adrenergic receptor (Homo sapiens) (UniProt P07550). The experiment in a line: qHTS validation assay of beta-arrestin-biased ligands of beta2-adrenergic receptor (AID 485366). In short, it runs like this: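 Screening used a titration range of up to 46 microM in a beta-arrestin recruitment Tango luciferase assay. Cells in 1% FBS medium were treated 18 hr at 37 degrees C, and luminescence was normalized to %Activity.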
Chain of Beta-2 adrenergic receptor (Homo sapiens) (P07550 whole entry, looked up): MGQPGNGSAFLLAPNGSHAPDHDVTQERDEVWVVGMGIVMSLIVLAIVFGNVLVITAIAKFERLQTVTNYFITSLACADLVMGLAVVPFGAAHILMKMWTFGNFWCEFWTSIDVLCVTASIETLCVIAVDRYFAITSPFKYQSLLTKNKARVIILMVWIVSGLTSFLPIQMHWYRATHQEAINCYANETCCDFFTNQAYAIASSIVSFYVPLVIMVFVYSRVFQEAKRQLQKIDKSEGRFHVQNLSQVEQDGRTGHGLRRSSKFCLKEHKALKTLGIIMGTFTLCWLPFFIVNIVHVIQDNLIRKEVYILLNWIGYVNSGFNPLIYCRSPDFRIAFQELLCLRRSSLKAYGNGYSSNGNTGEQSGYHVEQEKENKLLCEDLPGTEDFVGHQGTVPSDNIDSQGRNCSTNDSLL

In assay [12] the target is ATP-dependent 6-phosphofructokinase (Trypanosoma brucei brucei) (UniProt O15648). The experiment in a line: qHTS Validation Assay to Find Inhibitors of T. brucei phosphofructokinase (AID 485368). Also: potency is read from the fitted curve at half-maximal effect. In short, it runs like this: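 PFK-generated ADP was measured after 45 min at room temperature using ADP-Glo. The reaction contained 0.5 mM F6P and 0.1 mM ATP.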
Chain of ATP-dependent 6-phosphofructokinase (Trypanosoma brucei brucei) (O15648 whole entry, looked up): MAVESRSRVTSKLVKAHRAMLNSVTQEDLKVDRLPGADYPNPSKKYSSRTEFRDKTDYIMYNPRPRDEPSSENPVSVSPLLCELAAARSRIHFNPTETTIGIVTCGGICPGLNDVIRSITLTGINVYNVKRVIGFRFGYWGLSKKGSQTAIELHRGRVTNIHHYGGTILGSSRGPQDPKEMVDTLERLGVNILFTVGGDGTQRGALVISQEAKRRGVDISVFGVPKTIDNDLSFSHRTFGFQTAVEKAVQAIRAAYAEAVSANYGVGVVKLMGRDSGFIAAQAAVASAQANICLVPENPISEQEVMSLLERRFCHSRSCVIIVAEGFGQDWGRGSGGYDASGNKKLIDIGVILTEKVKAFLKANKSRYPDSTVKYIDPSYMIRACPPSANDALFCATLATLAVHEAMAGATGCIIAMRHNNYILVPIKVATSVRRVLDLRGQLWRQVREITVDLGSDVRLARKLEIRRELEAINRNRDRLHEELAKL
The target in assay [13] is Thioredoxin reductase 1, cytoplasmic (Rattus norvegicus) (UniProt O89049). In words: qHTS Assay for Substrates of Mammalian Selenoprotein Thioredoxin Reductase 1 (TrxR1) (AID 488772).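 Also: a drop in NADPH fluorescence below the no-compound background marks a TrxR1 substrate.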 Summed up:
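In this dual-purpose format, potential substrates are identified from the first fluorescence read after selenite addition, not from the 8-minute delta. Rat enzyme is preincubated with NADPH and then with compound at ~22 deg C.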

The target of assay [14] is M-phase phosphoprotein 8 (Homo sapiens) (UniProt Q99549). In words: qHTS Validation Assay for Inhibitors for MPP8 Chromodomain Interactions with Methylated Histone Tails (AID 488949). Also: potency is read from the fitted curve at half-maximal effect; nearly all actives have a fitted effect of over 55% in size. Summed up: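 AlphaScreen proximity signal from streptavidin donor and Ni-chelate acceptor beads (10 ug/mL each) reported binding of MPP8 to trimethyl-K9 H3(1-18) peptide, both at 50 nM. The complex formed 30 min before a 30 min compound exposure at room temperature, in PBS pH 7.4.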
Chain of M-phase phosphoprotein 8 (Homo sapiens) (Q99549 whole entry, looked up): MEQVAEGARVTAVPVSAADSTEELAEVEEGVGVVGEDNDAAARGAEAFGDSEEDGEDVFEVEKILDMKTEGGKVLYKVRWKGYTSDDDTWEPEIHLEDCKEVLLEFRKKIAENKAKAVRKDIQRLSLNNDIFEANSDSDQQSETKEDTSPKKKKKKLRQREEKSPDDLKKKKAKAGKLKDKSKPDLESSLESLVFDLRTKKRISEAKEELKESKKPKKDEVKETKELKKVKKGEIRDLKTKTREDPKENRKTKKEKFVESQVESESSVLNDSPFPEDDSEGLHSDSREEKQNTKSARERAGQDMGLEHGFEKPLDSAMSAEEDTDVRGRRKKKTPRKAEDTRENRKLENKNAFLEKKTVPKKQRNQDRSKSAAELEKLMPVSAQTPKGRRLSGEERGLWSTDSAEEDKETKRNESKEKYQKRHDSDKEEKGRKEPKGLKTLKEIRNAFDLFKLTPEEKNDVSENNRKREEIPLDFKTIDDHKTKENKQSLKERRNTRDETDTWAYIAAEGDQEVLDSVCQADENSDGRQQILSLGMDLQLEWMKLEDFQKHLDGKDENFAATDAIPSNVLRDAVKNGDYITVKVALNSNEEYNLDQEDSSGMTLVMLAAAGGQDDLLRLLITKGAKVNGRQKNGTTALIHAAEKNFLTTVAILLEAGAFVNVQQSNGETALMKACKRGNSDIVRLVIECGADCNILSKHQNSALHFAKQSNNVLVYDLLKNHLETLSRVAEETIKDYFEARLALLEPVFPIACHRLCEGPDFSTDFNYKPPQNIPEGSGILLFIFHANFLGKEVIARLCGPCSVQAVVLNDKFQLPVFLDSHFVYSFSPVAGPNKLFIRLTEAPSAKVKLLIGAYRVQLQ

Assay [15] has as its target Chromobox protein homolog 1 (Homo sapiens) (UniProt P83916). In words: qHTS Validation Assay for Inhibitors of HP1-beta Chromodomain Interactions with Methylated Histone Tails (AID 488953). Also: potency is read from the fitted curve at half-maximal effect; nearly all actives have a fitted effect of over 50% in size. Summed up:
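AlphaScreen proximity readout: streptavidin donor and Ni-chelate acceptor beads, 10 ug/mL final, 30 min dark, RT. Complex of 50 nM HP1-beta and 50 nM b-H3(1-18)K9me3 formed 30 min, then compound-treated 30 min; PBS pH 7.4/0.01% Tween-20.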

The target in assay [16] is Methanococcus maripaludis chaperonin (MmCpn) (UniProt Q6LX38). In words: High-Throughput Screening for Modulators of Cytosolic Chaperonin Activity: MmCpn Primary Screen (AID 488978).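 Also: 50 nM MmCpn enzyme hydrolysing 30 µM ATP at 37 °C.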 In short, it runs like this: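 ATPase activity of 50 nM MmCpn was assayed with 30 uM ATP, 10 minutes at 37C, after a 5 min compound preincubation at room temperature. ADP production was read as HTRF emission at 590 and 665 nm.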

Assay [17] has as its target Thyrotropin receptor (Homo sapiens) (UniProt P16473). The experiment in a line: qHTS Assay for Antagonists of the Thyroid Stimulating Hormone Receptor (AID 488980). In short, it runs like this:
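Inhibition of cAMP raised by EC80 TSH (4 nM final) was read by HTRF, with lysate cAMP competing against cAMP-d2 for cryptate antibody after 30 min at room temperature. The cells were transfected HEK293 held in phosphodiesterase inhibitor RO 20-1724 at 70 uM.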

The target of assay [18] is D(1A) dopamine receptor (Homo sapiens) (UniProt P21728). The experiment in a line: HTS Assay for Allosteric Agonists of the Human D1 Dopamine Receptor: Primary Screen for Agonists (AID 488981). Summed up: (§1)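 Tetracycline-induced HEK293 T-REx cells force-coupled to calcium signalling were incubated overnight at 30 C and dye-loaded at room temperature. Calcium flux over 180 s after compound addition flagged agonists; a further 180 s read after EC20 dopamine flagged potentiators.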
Chain of D(1A) dopamine receptor (Homo sapiens) (P21728 whole entry, looked up): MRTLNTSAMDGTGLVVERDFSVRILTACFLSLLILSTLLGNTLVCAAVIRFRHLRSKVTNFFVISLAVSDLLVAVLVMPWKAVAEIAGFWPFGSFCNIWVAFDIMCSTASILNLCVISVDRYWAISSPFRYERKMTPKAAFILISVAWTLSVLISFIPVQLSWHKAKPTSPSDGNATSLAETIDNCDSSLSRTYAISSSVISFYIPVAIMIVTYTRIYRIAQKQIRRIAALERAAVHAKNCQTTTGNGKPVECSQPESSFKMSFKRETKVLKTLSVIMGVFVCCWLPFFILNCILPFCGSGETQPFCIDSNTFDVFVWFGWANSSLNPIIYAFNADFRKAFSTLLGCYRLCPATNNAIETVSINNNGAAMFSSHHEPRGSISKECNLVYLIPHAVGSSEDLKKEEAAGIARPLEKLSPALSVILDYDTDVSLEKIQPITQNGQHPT

The target is the same in assay [19]. The experiment in a line: HTS Assay for Allosteric Agonists of the Human D1 Dopamine Receptor: Primary Screen for Potentiators (AID 488982). In short, it runs like this:
as §1

Assay [20] shares this target. In words: HTS Assay for Allosteric Agonists of the Human D1 Dopamine Receptor: Primary Screen for Antagonists (AID 488983).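 Also: calcium flux response to an EC80 dopamine challenge measured with no-wash dye; nearly all actives have a fitted effect of over 65% in size.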 Summed up: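 Calcium flux readout, no-wash dye, inducible HEK293 T-REx D1 line (force-coupled). Compound added after 10 s baseline, 180 s kinetic read; then dopamine at EC80, further 180 s read.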

Several values for one entry are separate records, joined by “and”; a condition that tells them apart may be missing. Equal entries are not always repeated. Inconclusive results are not listed. Activity calls are given as the source filed them. Unless noted, calls follow the shape of the dose curve; as a rule, active = well fitted curve in the direction sought with a large enough effect; inconclusive = small, poorly fitted or top-dose-only effect, or another doubt; inactive = no such curve, though single readings can be large; an effect the other way counts as inactive or inconclusive.

Chain of Tumor susceptibility gene 101 protein (Homo sapiens) (Q99816 whole entry, looked up, the tested form may be a part): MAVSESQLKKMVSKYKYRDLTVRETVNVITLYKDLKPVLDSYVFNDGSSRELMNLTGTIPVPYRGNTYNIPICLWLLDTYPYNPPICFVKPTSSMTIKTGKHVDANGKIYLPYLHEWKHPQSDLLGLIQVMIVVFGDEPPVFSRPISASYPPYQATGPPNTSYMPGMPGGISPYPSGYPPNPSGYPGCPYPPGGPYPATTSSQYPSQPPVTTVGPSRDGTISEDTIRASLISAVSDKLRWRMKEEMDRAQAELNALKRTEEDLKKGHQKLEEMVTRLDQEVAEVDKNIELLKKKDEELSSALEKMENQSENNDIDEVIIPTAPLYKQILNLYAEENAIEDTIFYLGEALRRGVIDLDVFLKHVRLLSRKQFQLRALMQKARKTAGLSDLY
Chain of Thyrotropin receptor (Homo sapiens) (P16473 whole entry, looked up): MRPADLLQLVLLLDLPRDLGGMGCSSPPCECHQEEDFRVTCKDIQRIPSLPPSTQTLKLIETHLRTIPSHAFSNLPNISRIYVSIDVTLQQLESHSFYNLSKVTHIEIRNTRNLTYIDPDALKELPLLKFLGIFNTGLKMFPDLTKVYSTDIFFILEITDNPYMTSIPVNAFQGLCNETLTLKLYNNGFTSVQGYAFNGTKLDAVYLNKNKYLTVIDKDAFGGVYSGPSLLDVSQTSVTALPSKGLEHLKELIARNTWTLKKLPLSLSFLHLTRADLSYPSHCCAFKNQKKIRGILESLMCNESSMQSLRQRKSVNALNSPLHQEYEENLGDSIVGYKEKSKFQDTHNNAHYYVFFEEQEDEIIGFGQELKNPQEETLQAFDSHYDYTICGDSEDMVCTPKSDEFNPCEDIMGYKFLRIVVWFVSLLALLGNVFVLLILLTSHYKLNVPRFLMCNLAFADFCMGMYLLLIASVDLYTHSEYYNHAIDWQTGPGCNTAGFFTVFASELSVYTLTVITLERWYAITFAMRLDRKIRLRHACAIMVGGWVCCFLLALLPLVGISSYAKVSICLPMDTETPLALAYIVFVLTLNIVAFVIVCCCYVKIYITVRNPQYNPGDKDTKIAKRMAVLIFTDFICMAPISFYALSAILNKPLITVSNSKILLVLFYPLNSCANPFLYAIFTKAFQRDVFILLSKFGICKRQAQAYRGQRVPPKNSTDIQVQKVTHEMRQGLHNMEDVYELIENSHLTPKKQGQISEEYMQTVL
Chain of Thioredoxin reductase 1, cytoplasmic (Rattus norvegicus) (O89049 whole entry, looked up): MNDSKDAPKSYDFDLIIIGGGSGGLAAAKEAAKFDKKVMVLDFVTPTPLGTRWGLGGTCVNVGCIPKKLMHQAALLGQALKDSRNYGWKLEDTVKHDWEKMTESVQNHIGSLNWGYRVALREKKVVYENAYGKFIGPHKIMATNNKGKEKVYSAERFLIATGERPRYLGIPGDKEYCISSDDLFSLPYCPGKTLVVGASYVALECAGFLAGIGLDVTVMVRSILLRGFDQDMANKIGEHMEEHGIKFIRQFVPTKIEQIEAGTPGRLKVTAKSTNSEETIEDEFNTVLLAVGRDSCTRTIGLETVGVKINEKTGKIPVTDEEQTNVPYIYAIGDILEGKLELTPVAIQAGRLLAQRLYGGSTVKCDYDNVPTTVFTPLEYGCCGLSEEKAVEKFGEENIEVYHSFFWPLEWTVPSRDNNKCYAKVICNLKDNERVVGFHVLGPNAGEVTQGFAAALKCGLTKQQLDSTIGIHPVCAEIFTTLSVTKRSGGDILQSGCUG
Chain of ATP-dependent DNA helicase Q1 (Homo sapiens) (P46063 whole entry, looked up): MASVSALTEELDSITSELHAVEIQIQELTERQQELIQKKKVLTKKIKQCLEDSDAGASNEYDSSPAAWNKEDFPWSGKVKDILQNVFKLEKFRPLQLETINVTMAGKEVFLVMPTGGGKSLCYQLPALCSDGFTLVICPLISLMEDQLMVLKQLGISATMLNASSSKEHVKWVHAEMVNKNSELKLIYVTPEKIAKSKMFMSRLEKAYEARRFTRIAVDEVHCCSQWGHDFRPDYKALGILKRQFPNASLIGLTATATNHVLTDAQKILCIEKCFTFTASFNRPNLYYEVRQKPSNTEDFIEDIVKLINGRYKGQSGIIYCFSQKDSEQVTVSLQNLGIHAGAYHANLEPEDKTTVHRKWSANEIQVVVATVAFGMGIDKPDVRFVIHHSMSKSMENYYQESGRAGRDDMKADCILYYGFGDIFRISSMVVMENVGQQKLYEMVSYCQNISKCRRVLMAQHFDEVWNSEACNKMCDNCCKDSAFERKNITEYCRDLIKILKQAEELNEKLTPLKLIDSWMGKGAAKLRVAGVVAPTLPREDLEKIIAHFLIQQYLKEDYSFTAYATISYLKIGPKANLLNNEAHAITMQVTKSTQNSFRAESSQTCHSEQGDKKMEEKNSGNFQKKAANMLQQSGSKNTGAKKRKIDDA
Chain of Chromobox protein homolog 1 (Homo sapiens) (P83916 whole entry, looked up): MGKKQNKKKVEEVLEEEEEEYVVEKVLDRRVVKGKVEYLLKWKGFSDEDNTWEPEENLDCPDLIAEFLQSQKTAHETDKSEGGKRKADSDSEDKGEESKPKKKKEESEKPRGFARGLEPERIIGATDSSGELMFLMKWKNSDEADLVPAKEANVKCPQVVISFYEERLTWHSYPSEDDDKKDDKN

Turning to `Nc1c(S(=O)(=O)O)cc(Nc2ccc(Nc3nc(Cl)nc(Nc4ccc(S(=O)(=O)O)cc4)n3)c(S(=O)(=O)O)c2)c2c1C(=O)c1ccccc1C2=O`, the Potency entry in [1], in assay [2], in assay [6], in assay [7] and in [8] was “inactive” in each case. In addition, the Potency in [3] was 1000 nM (active); in [9], 5320 nM (active); in assay [12] it was 2390 nM (active); in assay [14], 1.58 µM (active) and 844 nM (active); in assay [15], 1260 nM (active). Also, the result in assay [4], in [5], in [10], in assay [11], in [13] and in assay [16] was inactive. Further, the result in assay [17], in [18], in assay [19] and in assay [20] was inactive.
